A selection: hits, their analogues and other compounds. The true share with any hit is near 2.4%.
D2 PAM-1: positive allosteric modulators of human D2 dopamine receptor; P14416; DiscoveRx D2 beta-arrestin cells, luminescence, 90 min; 100% = 57 uM dopamine signal; potentiation, % (no concentration beside the values); hit rate 0.23% among 360,000; in the data active = potentiation above about 50%; inconclusive = mostly about 30% to 49%
Target sequence (P14416 whole entry, looked up): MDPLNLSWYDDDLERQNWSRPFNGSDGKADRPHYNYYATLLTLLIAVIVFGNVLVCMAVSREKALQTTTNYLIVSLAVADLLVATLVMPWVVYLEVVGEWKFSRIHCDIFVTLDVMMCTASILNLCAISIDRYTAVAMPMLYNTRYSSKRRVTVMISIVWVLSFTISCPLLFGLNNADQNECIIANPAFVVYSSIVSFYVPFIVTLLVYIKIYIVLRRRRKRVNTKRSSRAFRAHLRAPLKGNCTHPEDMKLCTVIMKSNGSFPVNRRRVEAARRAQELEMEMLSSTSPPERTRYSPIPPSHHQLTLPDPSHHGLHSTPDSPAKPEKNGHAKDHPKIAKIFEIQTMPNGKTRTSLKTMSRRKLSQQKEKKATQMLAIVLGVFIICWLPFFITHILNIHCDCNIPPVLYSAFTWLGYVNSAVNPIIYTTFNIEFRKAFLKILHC
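PathHunter beta-arrestin assay in DiscoveRx D2 cells. Compounds were added with an EC20 of dopamine (50 nM final) for 90 min at 37 deg C. Luminescence was read 1 h after detection reagent, with 57 uM dopamine as the EC100 control.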
D2 ag-1: agonists of human D2 dopamine receptor (beta-arrestin) | P14416 | DiscoveRx PathHunter D2 beta-arrestin, luminescence, 90 min; 100% = 57 uM dopamine signal | activation, % (test concentration not listed) | hit rate 0.084% among 360,000; in the data active = activation above about 40%; inconclusive = between about 15% and that limit
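Agonist mode: compounds alone added to overnight-plated D2 PathHunter cells for 90 min at 37 C, with 57 uM final dopamine (EC100) defining full response. Beta-arrestin recruitment detected by chemiluminescent reagent, read after 1 h at ambient temperature.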
D2 antagonist: antagonizes the human D2 dopamine receptor; HEK293 TREx D2 cells, calcium flux, dopamine EC80; hit rate 2% among 340,000; inhibition, % at 10 µM; AID 485344; in the data active = inhibition above about 30%; inactive = below that, where a call was filed; note: 0% is about no effect
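Measurement of antagonist activity uses fluorescent calcium dye in inducible HEK293 T-REx D2 cells: 10 s baseline, compound addition with 180 s read, EC80 dopamine addition with a further 180 s read.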
D2 PAM-2: positive allosteric modulators of human D2 dopamine receptor | potentiation, % at 10 µM | hit rate 0.34% among 340,000 | HEK293 T-REx D2, calcium flux, EC20 dopamine potentiation;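 active = potentiation over 3 SD above the plate norm, cut at about 30% in these data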; note: 0% is about no effect
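Potentiation of an EC20 dopamine calcium response is measured in a force-coupled, tetracycline-inducible Hek293 Trex D2 line. Compound-only kinetic reads over 180 s flag agonists before dopamine addition.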
D2 ag-2: activates the human D2 dopamine receptor; AID 485358; P14416; hit rate 0.53% among 340,000; activation, % at 2 µM; HEK293 T-REx D2 cells, calcium flux agonist mode;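 active = activation over 3 SD above normal in the single-dose calcium agonist read, cut at about 30% in these data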; note: 0% is about no effect
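HEK293 Trex D2 cells, tetracycline-induced, o/n 30 C 5% CO2; no-wash Ca dye, RT 30–90 min; 10-cycle baseline, 23 nl cpd added, kinetic Ca read 180 s; agonist hits = positive Ca response.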
Numbers without * were called inactive; u = inconclusive; x = no result shown.

SMILES	D2 PAM-1	D2 ag-1	D2 antagonist	D2 PAM-2	D2 ag-2
Cc1ccc(C2=NN(CCC(=O)NCCc3cccc(C)c3)C(=O)CC2)cc1	x	x	x	0	x
COc1ccccc1NS(=O)(=O)c1cccc(C(=O)NC2CCN(Cc3ccccc3)CC2)c1	-15	-3	101*	-24	1
CSc1ccc2c(c1)C(N1CCN(C)CC1)Cc1ccccc1S2 (stereo unspecified)	-29	-4	81*	-27	2
COc1cc(SC)ccc1C(=O)Nc1nc2ccccc2[nH]1	-13	-11	34*	-7	1
COc1ccc(CNC(=O)/C(C)=C\C(=O)O)cc1	-8	1	36*	1	0
O=C(CCCn1cnc([N+](=O)[O-])n1)Nc1ccc(F)c(Cl)c1	-7	-1	2	1	0
CCc1nn(C(CC)C(=O)NCCCc2ccccc2)c(=O)c2cc3occc3n12 (stereo unspecified)	-15	0	1	-4	0
Cc1ccccc1C(=O)Nc1ccc(OCc2cc(=O)n3cccc(C)c3n2)cc1	x	x	x	9	1
Cc1cc(C)c2c(n1)nn1c(NCCCn3ccnc3)cc(C)nc21	x	x	-17	34*	0
c1ccc(Cn2nnnc2CN2CCN(Cc3ccc4c(c3)OCO4)CC2)cc1	-36	0	4	-1	1
Cc1ccc(CSCC(=O)Nc2ccccc2C(=O)O)cc1	52*	5	-9	-1	-3
CC(NC(=O)C1CCN(Cc2ccc(Oc3ccccc3)cc2)CC1)c1cccc2ccccc12 (stereo unspecified)	-16	-5	x	x	x
O=C(CSc1nnc(CNC(=O)c2c(F)cccc2F)o1)NCCc1ccccc1	2	-2	13	2	0
Cc1ccc2cc(CN(CC3CCCO3)C(=S)NCc3ccco3)c(=O)[nH]c2c1C (stereo unspecified)	-5	-11	33*	5	-1
C[C@@H]1CN([C@@H](C)CO)C(=O)CCCn2cc(nn2)CO[C@H]1CN(C)S(=O)(=O)c1ccc(Cl)cc1	-3	-1	x	x	x
COc1ccc(C(O)c2nc(-c3ccccc3C)cs2)cc1 (stereo unspecified)	-2	4	x	x	x
O=C(Nc1cc(S(=O)(=O)N2CCOCC2)ccc1N1CCCC1)c1ccccc1C(F)(F)F	-3	5	x	x	x
CC1CCCN(CCC(=O)c2ccc(Br)cc2)C1 (stereo unspecified)	-50	0	29	-11	-1
O=C(Nc1cccc(C(F)(F)F)c1)C1CC(=O)N(CCc2ccccc2)C1 (stereo unspecified)	-33	1	63*	-22	0
O=c1c2c(nc3cc(-c4ccc(Br)cc4)[nH]n13)CCCC2	-13	-2	54*	-27	11
O=C(Nc1ccc(N2CCCCC2)cc1)c1cccnc1	12	3	34*	-8	0
CCCc1cc(N2CCCC(C(=O)NCc3ccc4c(c3)OCO4)C2)n2ncnc2n1 (stereo unspecified)	6	4	4	36*	-1
COc1ccc(S(=O)(=O)N2CCN(CC(O)CN3CCOCC3)CC2)cc1 (stereo unspecified)	-3	-4	-10	20	0
COCCNC(=O)CN(C(=O)c1ccc(N2CCCC2)nc1)c1ccc(Cl)cc1	-2	-4	4	34*	0
Cc1ccc2[nH]c(=O)c3cc(C(=O)NCCCN4CCC(C)CC4)sc3c2c1	x	x	x	-5	0
SMILES	D2 PAM-1	D2 ag-1	D2 antagonist	D2 PAM-2	D2 ag-2
Cc1sc(NC(=O)c2ccco2)c(CN2CCN(c3ccc(F)cc3)CC2)c1C	-4	1	33*	-5	1
O=C(CSc1nc(O)c(Cc2ccccc2)c(=O)[nH]1)Nc1ccccc1	-16	-1	6	16	0
Cc1ccccc1-c1n[nH]nc1C1=CC(=O)C[C@H](c2ccc(F)cc2)C1	-3	-4	x	x	x
Cn1c2ccccc2c2cnn(CC(=O)NCCCN3CCCCC3)c(=O)c21	x	x	x	-6	0
CC1(C)Cc2c(ccc3ccccc23)/C(=C/C(=O)N2CCCCC2)N1	-6	-4	33*	19	0
C=CCN1CCN(C(=O)c2cc3c(s2)CCC(CC)C3)CC1 (stereo unspecified)	-41	-6	46*	-17	-1
O=C(Cc1ccccc1)Nc1cccnc1	0	-5	-26	11	3
